Assays:
Type in all cases: functional
Plasmodium falciparum [1] = test: GSK_TCMDC: Inhibition of Plasmodium falciparum 3D7 in whole red blood cells, using parasite LDH activity as an index of growth. Test compounds present at 2uM
Plasmodium falciparum [2] = test: GSK_TCMDC: Inhibition of Plasmodium falciparum Dd2 in whole red blood cells, using parasite LDH activity as an index of growth. Test compounds present at 2uM
HepG2 = test: GSK_TCMDC: Percent inhibition of human HepG2 cell line. Test compounds present at 10uM.

| Structure (SMILES) | Inhibition (Plasmodium falciparum [1]) | Inhibition (Plasmodium falciparum [2]) | Inhibition (HepG2) |
| --- | --- | --- | --- |
| COc1ccc(-c2nc(NC(=O)Cc3ccc4c(c3)OCCO4)sc2C)cc1 | 100% | 99% | 0% |
| CN1CCCc2ccc(NC(=O)c3cnc(-c4ccccc4)cn3)cc21 | 87% | 82% | 24% |
| COc1ccc2nccc([C@@H](O)CN3CCC(NCc4cc5cc(Cl)ccc5[nH]4)CC3)c2c1.O=C(O)C(=O)O | 99% | 64% | 27% |
| COc1ccc(CN2CCC(N3CC(c4ccccc4)(c4ccccc4)OCC3=O)C2)c(O)c1.O=C(O)C(F)(F)F (configuration not stated) | 96% | 27% | 10% |
| CC(CNCc1cn(Cc2cc(Br)cc(Br)c2)c2ccccc12)CNc1cc(=O)c2ccccc2[nH]1 (configuration not stated) | 100% | 50% | 10% |
| COc1ccc(-c2cccc(NC(=O)c3cccc(C#N)c3)c2)cc1CNC(C)C.O=C(O)C(F)(F)F | 100% | 51% | 22% |
| COc1ccccc1C(=O)N1CCN(Cc2cccs2)CC1 | 96% | 1% | 87% |
| CCCC(=O)Nc1ccc(OCCCN(Cc2ccccc2C(F)(F)F)c2ccc(C#N)c(C(F)(F)F)c2)cc1 | 89% | 79% | 0% |
| CC(C)C(=O)n1ncc2c3c(N)nc(N)nc3ccc21 | 87% | 3% | 0% |
| COc1ccc(NC(=O)Nc2ccc(C)c(-c3ccc(C(=O)Nc4ccncc4)cc3)c2)cc1 | 99% | 50% | 39% |
| Oc1c(C=Nn2cnnc2)sc2ccccc12 | 93% | 68% | 0% |
| COc1ccc2c(c1)nc(CNC(=N)N)n2Cc1ccc(Cl)cc1.Cl | 100% | 99% | 12% |
| I.N=C(N)NCC=C(c1ccccc1)c1ccccc1 | 94% | 83% | 9% |
| COc1ccc(CNC2CCN(C)CC2)cc1-c1ccc(S(=O)(=O)NCCc2ccccn2)c(C)c1.O=C(O)C(F)(F)F | 96% | 91% | 7% |
| CN1CCN(c2ccc(Nc3ncc(C#N)c(Nc4ccccc4C(N)=O)n3)cc2)CC1.Cl | 92% | 93% | 43% |
| CCCCOC(=O)c1ccc(Nc2cc(C)nc3ccc(OC)cc23)cc1 | 100% | 96% | 4% |
| COc1ccc(C(=O)CCC(=O)N(Cc2ccc(-c3ccc(CNCc4cccnc4)cn3)cc2)C2CCN(Cc3ccccc3)CC2)cc1F.O=C(O)C(F)(F)F | 94% | 26% | 30% |
| COc1ccc(CNCc2ccccc2)cc1-c1ccc(S(=O)(=O)NCCN2CCCC2)s1.O=C(O)C(F)(F)F | 100% | 62% | 32% |
| COc1cc2c(=O)c(Cc3ccc(Cl)cc3)c(C)[nH]c2cc1F | 85% | 28% | 13% |
| CNC(=O)c1nc(-c2ccccc2)[nH]c1NC(C)=O | 100% | 0% | 0% |
| N#Cc1cccc(NC(=O)C2=C(CCc3ccc4c(c3)OCO4)NC(=O)NC2c2cccc(C#N)c2)c1 (configuration not stated) | 96% | 47% | 3% |
| CC1CN(c2ccc(NC(=O)c3cccs3)cc2)CCN1Cc1cccc(F)c1.O=C(O)C(F)(F)F (configuration not stated) | 96% | 96% | 5% |
| CN(C)c1nc(NN=Cc2cc(Cl)ccc2O)nc(Nc2ccc(F)cc2)n1 | 94% | 46% | 32% |
| CCc1c(C(=O)NC2CCC(N3CCC(c4ccccc4C)CC3)CC2)[nH]c2ccc(Br)cc12 (configuration not stated) | 100% | 99% | 81% |
| O=C(Nc1cccc(C(F)(F)F)c1)c1cccc(S(=O)(=O)NCC2CCCN(Cc3ccccc3)C2)c1.O=C(O)C(F)(F)F (configuration not stated) | 94% | 3% | 17% |
| NC1CCN(Cc2cccc(-c3ccc(-c4nc5ccccc5[nH]4)cc3)c2)C1.O=C(O)C(F)(F)F (configuration not stated) | 100% | 58% | 24% |
| c1ccc(CNc2nc(NCCc3c[nH]cn3)nc(NCc3cccc4ccccc34)n2)cc1 | 91% | 1% | 9% |
| NC1=NC2(CCCCC2)N(OCCCCCCCCNc2nc(N)nc(N)n2)C(N)=N1.O=C(O)C(F)(F)F | 96% | 99% | 44% |
| O=C1COc2ccccc2N1C/C=C(\CN1CCC(c2ccccc2)CC1)c1cc(Cl)cc(Cl)c1 | 91% | 72% | 14% |
